From PubChem BioAssay
The sample as a whole holds a higher share of hits than the screen did.
TDP1 cell noCPT = qHTS for Inhibitors of human tyrosyl-DNA phosphodiesterase 1 (TDP1): qHTS in cells in absence of CPT | Potency, µM (top dose mostly 46.2 µM), for inactives: top-dose activity change, negative = growth inhibition, most hits filed as inhibitors | 420,000 tested, 15% active | DT40 Tdp1-/- hTDP1 cells, no CPT, ATP luminescence, 48 h | AID 686978, 2013; note: potency is the fitted concentration of half-maximal effect; nearly all actives have a fitted effect of over 55% in size
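Chicken DT40 Tdp1-/- cells complemented with human TDP1, screened without camptothecin (DMSO vehicle only), 400 cells/well. Compounds pin-transferred, cells incubated at 37 °C for at least 48 hr. Growth read as ATP-dependent luminescence (CellTiter-Glo, 30 min at RT).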
12-LOX inh = ALOX12 (human) lipoxygenase inhibition. purified 12hLO, xylenol orange hydroperoxide absorbance. Potency, µM (top dose mostly 108 µM), for the others: top-dose activity change, negative = inhibition, actives largely listed as inhibitors. P18054. 580,000 tested, 1.1% active; note: potency is the fitted concentration of half-maximal effect
Target sequence (P18054 whole entry, looked up): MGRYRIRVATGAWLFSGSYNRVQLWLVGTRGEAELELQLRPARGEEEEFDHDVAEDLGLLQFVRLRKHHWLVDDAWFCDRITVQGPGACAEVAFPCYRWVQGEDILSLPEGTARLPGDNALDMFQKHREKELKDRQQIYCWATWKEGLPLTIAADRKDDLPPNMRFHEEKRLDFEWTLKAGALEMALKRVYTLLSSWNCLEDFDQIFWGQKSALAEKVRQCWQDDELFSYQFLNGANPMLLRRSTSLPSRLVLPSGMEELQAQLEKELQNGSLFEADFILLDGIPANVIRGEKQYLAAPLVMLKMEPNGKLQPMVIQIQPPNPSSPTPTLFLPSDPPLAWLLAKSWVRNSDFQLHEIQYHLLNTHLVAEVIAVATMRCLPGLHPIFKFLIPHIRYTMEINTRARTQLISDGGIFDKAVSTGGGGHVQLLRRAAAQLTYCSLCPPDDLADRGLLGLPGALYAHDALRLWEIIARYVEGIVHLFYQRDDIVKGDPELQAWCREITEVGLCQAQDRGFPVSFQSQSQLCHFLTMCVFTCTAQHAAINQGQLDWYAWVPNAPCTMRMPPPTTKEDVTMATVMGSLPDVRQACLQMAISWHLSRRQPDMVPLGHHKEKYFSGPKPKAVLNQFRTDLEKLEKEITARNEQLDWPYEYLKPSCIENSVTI
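Purified human 12hLO (150 nM final) in 25 mM Hepes, 0.01% Triton X-100, pH 7.0 was preincubated 15 min at room temperature with compound. Then 40 uM arachidonic acid was added, 30 min. Hydroperoxide was read by Fe-XO absorbance ratio 573/405 nm.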
TDP1 cell CPT = DT40-hTDP1 cell growth loss with CPT. chicken DT40 Tdp1-/-;hTDP1 cells + 20 nM CPT, ATP luminescence, 48 h. Potency, µM (series often up to 46.2 µM), inactives show at the highest dose activity change, negative = growth inhibition, usual class: inhibitors. 420,000 tested, 12% active. AID 686979; note: potency is the fitted concentration of half-maximal effect; nearly all actives have a fitted effect of over 55% in size
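Chicken DT40 Tdp1-/- cells stably complemented with human TDP1 were seeded at 400 cells/well in medium containing 20 nM camptothecin, exposed to pin-transferred compounds, and grown at 37 °C for at least 48 hr. Viability was read as ATP luminescence.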
IL1B secr inh = inflammasome signaling inhibition, IL-1 beta readout; 360,000 tested, 4.7% active; THP-1 LPS/ATP IL-1B secretion, AlphaLISA, 16 h; active compounds read low; activity change, % at 57.5 µM; in the data active = activity change below about -50%; inconclusive = mostly about -30% to -49%
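THP-1 cells pretreated 1 hr with compounds (up to 57.5 uM final), then stimulated with LPS (250 ng/mL final) plus ATP (1.25 mM final); secreted IL-1B measured by AlphaLISA after 16 hr, decreased signal indicating inhibition.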
HT1080-NT tox = kills 2HG-producing HT-1080-NT fibrosarcoma cells; Potency, µM (highest dose often 46.1 µM), without a hit: at the highest dose activity, negative = less viability, most hits filed as cytotoxic; 360,000 tested, 1.6% active; HT-1080-NT fibrosarcoma viability, CellTiter-Glo ATP luminescence, 48 h;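 note: NT is the 2HG producing partner of a matched IDH1 knockdown line; potency is the fitted concentration of half-maximal effect; 0% = DMSO-treated cells and -100% = media-only wells without cells; nearly all actives have a fitted effect of over 55% in size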
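Viability by CellTiter-Glo luminescence after 48 h compound exposure at 37C of HT-1080-NT cells (750/well, RPMI, 5% FBS). % activity scaled between DMSO wells and medium-only wells, then curve-fitted and categorized by curve class.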
HT1080 IDH1KD tx = toxicity to HT-1080 IDH1 knockdown cells (counter line) | HT-1080 IDH1 knockdown viability, ATP luminescence, 48 h | Potency, µM (titrated, usually from 46.1 µM), for inactives: top-dose activity, negative = toxicity, usual class: cytotoxic | 360,000 tested, 2% active;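 note: potency is the fitted concentration of half-maximal effect; 0% = DMSO wells and -100% = cell-free medium wells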
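IDH1KD HT-1080 cells, 750/well, RPMI + 5% FBS; compound pinned after 2 h settling; 48 h, 37 °C; CellTiter-Glo luminescence; % activity normalised to DMSO and no-cell wells; curves fitted, classed by r2 and efficacy.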
Numbers without * were called inactive; ? = inconclusive; nt = no result shown; [ ] = remark or other dose. Unless noted, calls come from the whole dose curve; as a rule, active = well fitted curve in the direction sought with a large enough effect; inconclusive = small, poorly fitted or top-dose-only effect, or another doubt; inactive = no such curve, though single readings can be large; an effect the other way counts as inactive or inconclusive. Unless noted, % is set by controls: 0 for no effect and ±100 for the full control effect.

SMILES	TDP1 cell noCPT	12-LOX inh	TDP1 cell CPT	IL1B secr inh	HT1080-NT tox	HT1080 IDH1KD tx
COCCN1C(=O)[C@@H]2C[C@@H](CN2Cc2nccn2C)Oc2ccccc21	nt	-5.8%[176 µM]	nt	nt	nt	nt
C=CCN1C(c2ccc(OCC)cc2)=CS/C1=C(\C#N)c1nnc2n1CCCCC2	29.1µM*	-22.5%	?	-4.1	?	?
O=C(Nc1ncccc1O)c1ccc2ccccc2c1	1.6%	nt	-14.2%	46.6	-1.8%	-11.1%
CC(C)N1CCc2c(sc(NC(=O)c3ccc(S(=O)(=O)N4CCc5ccccc54)cc3)c2C(N)=O)C1	?	nt	23.1µM*	19.3	?	20.6µM*
COc1ccc(CCNc2oc(/C=C/c3cc(OC)c(OC)c(OC)c3)nc2C#N)cc1OC	11.6µM*	-20.0%	13µM*	nt	nt	nt
CCn1cc(-c2ccc(Cl)cc2)cc1C(=O)N1CCN(C(C)C)CC1	nt	1.9%	nt	nt	nt	nt
O=C1Nc2ccccc2NC(c2cccc(Br)c2)=C1N(C(=O)C(=O)c1cccs1)c1ccccc1	nt	-10.3%	nt	nt	nt	nt
C=CC1=C2C=C(C3CC3)N(CCCN(CC)CC)C=C2C(=O)C(C)(OC(=O)c2ccco2)C1=O (stereo not drawn)	0.5%	?	-24.7%	7.1	17.5%	8.3%
CCOC(=O)c1c(C)[nH]c(C(=O)NNC(=O)c2ccccc2F)c1C	1.9%	-3.9%	-0.8%	0.0	12.5%	21.6%
CCN(CC)S(=O)(=O)c1ccc(Cc2ncc(C(F)(F)F)cc2Cl)s1	20.6µM*	0.0%	?	-58.4*	-15.4%	-22.4%
CSc1ccc(/C=C(/NC(=O)c2ccc(C)cc2)C(=O)Nc2cccc(C)c2)cc1	7.31µM*	-7.6%	7.31µM*	36.9	0.8%	0.2%
Cc1cc(C)c2nc(N(Cc3cccnc3)C(=O)CCOc3ccccc3)sc2c1	?	-11.6%	-17.6%	nt	nt	nt
CCOC(=O)CSc1nc2cc(OCC)ccc2cc1C#N	-24.3%	-20.2%	-21.1%	12.2	-1.5%	2.6%
CC(C)N(Cc1nc(-c2ccccc2)no1)C(=O)c1ccc(Cl)cc1	18.4µM*	?	18.4µM*	-16.9	-12.8%	-12.9%
Cc1ccc(S(=O)(=O)c2cn(C)c3cc(N4CCN(c5ccccc5)CC4)c(F)cc3c2=O)cc1	7.31µM*	-11.4%	?	nt	nt	nt
Cc1cc(N/N=C/c2ccccc2Br)nc2ccccc12	?	-18.3%	?	8.9	5.8%	19.7%
CCOc1ccc(OCCSc2nc3cc(S(=O)(=O)N(C)C)ccc3o2)cc1	nt	-24.0%	nt	nt	nt	nt
Cc1ccc2oc(C(=O)NCC3(c4ccccc4)CC3)cc(=O)c2c1	nt	2.3%	nt	nt	nt	nt
O=C(NCc1cccnc1)c1nc(-c2ccc(Cl)cc2Cl)c2cnccn12	nt	-1.7%[6.33 µM]	nt	nt	nt	nt
COc1ccc(CNC(=O)CSc2nc(-c3cccs3)nc3ccccc23)cc1	nt	3.5%	nt	nt	nt	nt
Cc1ccc(-c2noc(CNC(=O)c3ccc(C)c(Cl)c3)n2)cc1	23.1µM*	-27.5%	?	nt	nt	nt
COc1cc(NC(=O)c2cc(-c3cccs3)on2)cc(OC)c1OC	16.4µM*	11.0%	20.6µM*	-5.8	-22.6%	-29.0%
Cc1cc(C)c(CC(=O)O)c(C)c1	nt	1.58µM*	nt	nt	nt	nt
COc1ccc(C2(C(=O)N3CCCC(C(=O)NCc4ccccc4)CCNC(=O)CC3)CC2)cc1 (stereo not drawn)	nt	2.1%	nt	nt	nt	nt
Cc1nn(-c2nc3ccccc3o2)c2c1C(c1ccc(C(F)(F)F)cc1)CC(=O)N2 (stereo not drawn)	nt	157.6%	nt	nt	nt	nt
SMILES	TDP1 cell noCPT	12-LOX inh	TDP1 cell CPT	IL1B secr inh	HT1080-NT tox	HT1080 IDH1KD tx
Cc1nccn1CC(=O)N[C@@H]1CN(Cc2ccccn2)C[C@H]1CN(C)C	nt	122.4%	nt	nt	nt	nt
CN(C)C(=O)c1ccc(-c2cc3c(Nc4cccc(Oc5ccccc5)c4)nccc3n2C)cc1	nt	-0.9%	nt	nt	nt	nt
Cc1ccc(C)c(S(=O)(=O)Nc2ccc3[nH]c(=O)[nH]c3c2)c1	?	-16.0%	?	10.8	1.5%	-16.8%
Cc1ccc(C)c(NC(=O)c2nn(Cc3ccccc3)c(=O)c3ccccc23)c1	nt	8.8%	nt	nt	nt	nt
COc1cc(/C=C2\SC(N3CCc4ccccc4C3)=NC2=O)cc(OC)c1OC	16.4µM*	-14.9%	20.6µM*	-67.5*	0.5%	9.7%
Cc1ccnc(NC(=O)C2CCN(S(=O)(=O)c3ccc4c(c3)CC(C)N4C(=O)C3CCC3)CC2)c1 (stereo not drawn)	?	32.2%	?	-69.1*	-21.2%	?
Cc1cc2ccccn2c1C(=O)c1ccc(C#N)cc1	23.1µM*	?	?	-28.3	11.4%	15.9%
CCC(=O)Nc1cccc(-c2nc3cc(OC)ccc3o2)c1	nt	-1.2%	nt	nt	nt	nt
COc1ccc(-c2c(C)c3cc(OC(=O)C(C)C)ccc3oc2=O)cc1	nt	14.7%	nt	nt	nt	nt
Cc1cccc(NC(=O)c2ccc([N+](=O)[O-])s2)n1	5.8µM*	-20.0%	8.2µM*	12.0	?	?
CCCNC(=O)CN1C(=O)c2c(c3ccccc3n2C)C1c1ccc(OC)cc1 (stereo not drawn)	13µM*	-13.0%	?	nt	nt	nt
S=C(NCc1ccccc1)N/N=C/c1cccnc1	nt	6.8%	nt	nt	nt	nt
Cc1ccc(OCC(=O)c2cc(C)c(C)cc2C)c([N+](=O)[O-])n1	8.2µM*	0.0%	3.66µM*	35.9	?	?
